SMN2 splice enh = increases expression of the SMN2 splice variant; Potency, µM (top dose mostly 46.1 µM), for inactives: at the highest dose activity change, positive = activation, most hits filed as activators; HEK293 SMN2-luciferase splicing reporter, luminescence, 30-36 h; hit rate 2.8% among 210,000; further: % of control where 0% means no effect; nearly all actives have a fitted effect of over 55% in size
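qHTS luciferase splicing reporter: luminescence rises when SMN2 exon 7 is included in transfected HEK293 cells. Compound exposure lasted 30-36 h at 37C, with 4.5 mM final sodium butyrate as control, followed by a ONE-Glo read.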
Rab9 promoter act = activates the Rab9 promoter. hit rate 2.8% among 320,000. Huh7 Rab9 promoter-luciferase reporter, luminescence, 24 h. Potency, µM (titrated, usually from 9.22 µM), for inactives: top-dose activation, negative = inhibition, usual class: activators; further: % of control where 0% means no effect; nearly all actives have a fitted effect of over 60% in size
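Huh7 cells stably carrying Rab9 promoter–luciferase reporter, plated 1500 cells/well, compound added after 2 h and incubated 24 h at 37 °C; luciferase luminescence then read after 10 min with detection reagent.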
FLuc counter = firefly luciferase modulation, counter-screen for miR-21 project; P08659; purified FLuc, Km substrates, luminescence inhibition; Potency, µM (titrated, usually from 57.5 µM), for the others: at the top dose activity change, negative = inhibition, usual class: inhibitors; hit rate 6.9% among 360,000;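 further: plate controls were vehicle for no effect and reference inhibitor for full effect; nearly all actives have a fitted effect of over 55% in size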
Target sequence (P08659 whole entry, looked up): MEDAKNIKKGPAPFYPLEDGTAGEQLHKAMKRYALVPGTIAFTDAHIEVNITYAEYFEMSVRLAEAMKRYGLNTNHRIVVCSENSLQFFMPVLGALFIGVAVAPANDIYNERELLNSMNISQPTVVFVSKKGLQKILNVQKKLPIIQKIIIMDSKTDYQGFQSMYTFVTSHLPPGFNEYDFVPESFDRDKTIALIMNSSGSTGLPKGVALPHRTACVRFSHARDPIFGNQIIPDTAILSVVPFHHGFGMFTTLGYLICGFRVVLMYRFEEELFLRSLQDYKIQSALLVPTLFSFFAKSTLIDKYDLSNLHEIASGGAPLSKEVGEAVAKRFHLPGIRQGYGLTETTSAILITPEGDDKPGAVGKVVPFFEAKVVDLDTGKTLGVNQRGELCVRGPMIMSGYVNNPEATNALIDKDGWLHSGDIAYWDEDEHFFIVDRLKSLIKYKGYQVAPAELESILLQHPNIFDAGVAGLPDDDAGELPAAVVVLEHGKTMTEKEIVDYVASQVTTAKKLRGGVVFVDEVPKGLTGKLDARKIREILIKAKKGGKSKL
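Purified P. pyralis luciferase, 10 nM final, with Km-level 10 uM D-luciferin and 10 uM ATP in 50 mM Tris acetate pH 7.5, 10 mM Mg acetate, 0.01% Tween-20, 0.05% BSA; 6-point qHTS titration about 60 µM downward; luminescence read.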
ELG1 genotoxic = genotoxicity induction in ELG1-luciferase HEK293T cells; HEK293T ELG1-luciferase reporter, luminescence, 16 h; Potency, µM (titrated, usually from 46 µM), for the others: top-dose activity change, positive = activation, most hits filed as activators; hit rate 1.3% among 330,000; further: % of control where 0% means no effect; nearly all actives have a fitted effect of over 60% in size
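Cells (2,000/well) expressing the ELG1-luciferase fusion are dosed by pin tool and kept 16 hr at 37 °C, 5% CO2. Signal comes from ONE-Glo luciferase reagent after 30 min at room temperature.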
NPC1 promoter act = activates the NPC1 promoter. Huh7 NPC1 promoter luciferase reporter, 24 h. Potency, µM (highest dose often 9.22 µM), for the others: at the highest dose activation, usual class: activators. hit rate 2.4% among 320,000; further: % of control where 0% means no effect; nearly all actives have a fitted effect of over 60% in size
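Readout is luciferase luminescence, reflecting NPC1 promoter activation in stably transfected Huh7 cells after 24 h compound exposure at 37 °C in reduced-serum medium with 10% FBS.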
* marks the source's active call; other numbers are inactive results; ? = inconclusive; / = no result given; [ ] = another dose, or the depositor's remark. A selection: hits, their analogues and other compounds. The true share with any hit is near 7.5%. The call rests on the fitted dose curve; in most records, active means well fitted curve in the direction sought with a large enough effect; inconclusive means small, poorly fitted or top-dose-only effect, or another doubt; inactive means no such curve, though single readings can be large; an effect the other way counts as inactive or inconclusive. Potency means the concentration at half of the fitted maximal effect.

SMILES	SMN2 splice enh	Rab9 promoter act	FLuc counter	ELG1 genotoxic	NPC1 promoter act
CCc1nonc1NC(=O)c1oc2c(C)c(C)ccc2c1C	/	1%	0%	-2%	-5%
O=C(Nc1ccc(NC(=O)c2cccs2)cc1)c1cccs1	/	?	-1%	?	?
CCOC(=O)Cc1csc(NC(=O)/C=C/c2ccco2)n1	/	28%	11µM*	-4%	16%
Cc1[nH]n(-c2ccc(F)cc2)c(=O)c1/C=N/c1sc2c(c1C#N)CCCC2	-22%	0%	13µM*	-5%	1%
CCN1CCCCC(=N/O)/C(=N/O)CCCC1	-6%[9.22 µM]	-3%	2%	1%	0%
CCOc1ccccc1NC(=O)CSc1nc(=O)n(CCN2CCOCC2)c2c1CCCC2	/	2%	2%	3%	1%
O=C(O)c1ccccc1C(=O)Nc1ccc(Br)c(C(F)(F)F)c1	/	0%	19µM*	1%	-4%
COc1ccc(-c2cnc(OC(C)(C)C)nc2OC(C)(C)C)cc1OC	-12%	-5%	-2%	-5%	1%
CC(C)C1COC(c2cccc3ccccc23)=N1 (configuration not stated)	22µM*	0.79µM*	2.1µM*	21µM*	3.2µM*
Cn1c(S(=O)(=O)Cc2ccc(Cl)cc2)nc2ccccc21	/	-6%	-6%	-13%	-4%
CN(CCOCCOc1ccc(Cl)cc1Br)Cc1ccccc1	-31%	-6%	-15%	-10%	0%
CCOC(=O)Cc1csc(NC(=O)Nc2cccc(OC)c2)n1	/	-1%	15µM*	-2%	13%
Cc1ccccc1/C(N)=N/OC(=O)c1cccs1	-3%[1.84 µM]	18%	6.7µM*	?	-1%
CCN(C[C@H]1N[C@@](C)(C(=O)OC)[C@H]2C(=O)N(C)C(=O)[C@@H]12)C(=O)C1CCCCC1	/	/	/	1%	/
CCCOc1ccc(C(=O)Nc2cccc(NC(=O)c3cccc(Cl)c3)c2)cc1	29%	/	12µM*	/	/
COc1ccccc1NC(=O)CCn1c(=O)c2cccn2c2ccccc21	/	1%	-2%	-6%	-1%
O=C(Nc1ccc(F)cc1)c1ccc(CSc2ccc(Cl)cc2)o1	/	-3%	?	-7%	-1%
CCOc1ccc(NC(=O)Nc2ccon2)cc1	/	?	24µM*	?	25%
CCCCc1nc2cc(C(=O)N(C)C3CCOCC3)ccc2o1	/	2.5µM*	13µM*	9.2µM*	?
COc1cccc(NC(=O)Nc2nccc(C)n2)c1	/	0.56µM*	1.2µM*	?	1.3µM*
Cc1ccc2c(c1)Sc1c(ccc3ccccc13)N2	/	2.5µM*	12µM*	?	?
CCOc1ccccc1N=Nc1c(C)[nH]n(-c2ccccc2)c1=O	/	9%	-15%	-1%	10%
O=c1cc(-c2ccccc2)nc2nc(-c3ccccc3)[nH]n12	18µM*	?	11µM*	18µM*	?
CCN(Cc1ccc2c(c1)OCCO2)C(=O)CSc1nc(C)nc2sc(C)c(C)c12	/	-6%	-2%	-6%	-2%
O=C(Nc1nc2c(s1)CCCC2)c1ccc(Br)s1	?	0.5µM*	1.5µM*	?	2.8µM*
SMILES	SMN2 splice enh	Rab9 promoter act	FLuc counter	ELG1 genotoxic	NPC1 promoter act
CCCOc1ccc(/C=C/C(=O)N2CCOCC2)cc1	/	?	15µM*	?	2.5µM*
CCOC(=O)NN=C1c2ccccc2-c2ccccc21	/	-3%	-12%	-6%	-1%
CCc1nnc(SCC(=O)Nc2ccc(N3CCOCC3)cc2)n1C	/	6%	21µM*	9%	-1%
CN(C)/C=C(\C(=O)c1cccc(Cl)c1)c1nnnn1-c1ccccc1	/	2%	0%	-6%	2%
Cc1cc(C(=O)NCc2cccs2)c(C)o1	15%	-6%	2%	1%	-1%
OCCC1CN(Cc2cc3ccccc3o2)CCN1Cc1ccc(F)cc1 (configuration not stated)	/	-2%	8%	-7%	-2%
CC(C)(C)c1ccc(C(=O)N/C(N)=N/c2nc3ccccc3o2)cc1	-54%	-13%	?	-6%	-3%
COc1ccc2[nH]c3c(=O)n(Cc4ccc(C(=O)N5CCC(C(N)=O)CC5)cc4)c(=S)[nH]c3c2c1	4%	6%	21µM*	0%	1%
COc1ccc(-c2nc3ccccc3o2)cc1NC(=O)COc1c(C)cc(Cl)cc1Cl	4%	/	-1%	/	/
Cc1ccc2[nH]c(=O)c(CN(CCc3ccccc3)C(=O)N3CCOCC3)cc2c1	0%	12%	0%	0%	3%
Nc1ccc2oc(Cc3ccc(Cl)cc3)nc2c1	-1%	/	?	/	/
Cn1cc([N+](=O)[O-])c(C(=O)Nc2ccc3nc(-c4ccccc4)[nH]c3c2)n1	16µM*	?	4.8µM*	?	3.2µM*
Cc1ccc(Nc2nc(C3CC3)cs2)cc1	4µM*	3.5µM*	3.8µM*	8.2µM*	4µM*
COc1ccc(NC(=O)c2ccc(-c3ccccc3Cl)o2)cc1	18µM*	?	9.5µM*	?	?
COc1ccc(C2(C)NC(=O)N(CC(=O)Nc3ccc(Br)cc3F)C2=O)cc1OC (configuration not stated)	/	-3%	6%	-5%	-1%
Cc1ccc(-n2nc3ccc(N)cc3n2)cc1C	/	0.5µM*	0.48µM*	0.92µM*	1.6µM*
Cc1ccc(C(=O)c2ccccc2C(=O)O)s1	15%	3%	0%	2%	0%
CC1CCCCN1C(=O)COC(=O)c1ccc2ccccc2n1 (configuration not stated)	/	-4%	8.5µM*	1%	-8%
Cc1cc(C(=O)COC(=O)c2ccc[nH]c2=O)c(C)n1-c1ccc(Br)cc1	?	?	?	11%	22%
CC(=O)c1cnc2cc(-c3ccc(Cl)cc3)nn2c1C	/	3.5µM*	2.7µM*	?	4.5µM*
CCOc1ccc(Nc2nc(Cc3nnc(SCC(=O)O)o3)cs2)cc1	4%	4%	8.5µM*	-4%	13%
COc1ccccc1C(=O)NC(=S)Nc1ccc(N2CCCC2)cc1	3%	2%	-17%	4%	16%
Cc1noc(C)c1COC(=O)CCCOc1ccc(Cl)cc1Cl	2%	-3%	-17%	-1%	-5%
Cc1ccc(/C=N/NC(=O)c2cc(-c3cccnc3)nc3ccccc23)cc1	-38%	-14%	-17%	?	-26%
O=C(CCl)Oc1ccc2occ(C(=O)c3cccs3)c2c1	-1%	?	24µM*	12µM*	28%
COc1ccc(/C=N/NC(=O)c2ccc3nc[nH]c3c2)cc1OC	/	-4%	?	-5%	0%

High-throughput results from PubChem BioAssay.
